According to PubChem BioAssay (Tox21):
Values without a mark were called inactive. Records with an inconclusive call do not appear. A call without a number means that no potency is given here. Active and inactive are the calls of the source. The call rests on the fitted dose curve.

Assays:
[1] = biological target: Acetylcholinesterase (Homo sapiens) (UniProt P22303); assay: Acetylcholinesterase (AChE) small molecule antagonists: enzyme-based qHTS assay (AID 1347397); conditions: Potency: AChE enzyme activity inhibition; outcome: AChE enzyme activity inhibition; further: nearly all actives have a fitted effect of over 55% in size; further: potency means the concentration at half of the fitted maximal effect
Procedure, shortened: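 Colorimetric DTNB read-out of thiocholine released from acetylthiocholine by recombinant human AChE (50 mU/mL as dispensed). Compounds were preincubated 30 min at RT before substrate/DTNB addition, with a 10 min RT reaction.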

[2] = biological target: Acetylcholinesterase (Homo sapiens) (UniProt P22303); assay: Acetylcholinesterase (AChE) small molecule antagonists: fluorescence cell-based qHTS assay (AID 1347398); conditions: Potency: AChE activity; outcome: AChE activity; further: nearly all actives have a fitted effect of over 50% in size
Procedure, shortened: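 SH-SY5Y, 2,000 cells/well, attached overnight; cmpd 30 min 37 C; acetylthiocholine/Thiolite Green cocktail 40 min RT; fluorescence Ex/Em 490/520 nm.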

[3] = biological target: Acetylcholinesterase (Homo sapiens) (UniProt P22303); assay: Acetylcholinesterase (AChE) small molecule antagonists: enzyme-based qHTS assay with human liver microsomes (AID 1347399); conditions: Potency: qHTS inhibition; outcome: qHTS inhibition; further: nearly all actives have a fitted effect of over 60% in size
Procedure, shortened: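 Recombinant human AChE (50 mU/mL in the enzyme mix) and human liver microsomes (0.25 mg/mL final) were preincubated with compound and NADPH (0.25 mg/mL final) for 30 min at 37 C. Acetylthiocholine/DTNB was then added; thiocholine was read colorimetrically after 10 min at room temperature.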

Acetylcholinesterase (Homo sapiens), sequence (P22303 whole entry, looked up): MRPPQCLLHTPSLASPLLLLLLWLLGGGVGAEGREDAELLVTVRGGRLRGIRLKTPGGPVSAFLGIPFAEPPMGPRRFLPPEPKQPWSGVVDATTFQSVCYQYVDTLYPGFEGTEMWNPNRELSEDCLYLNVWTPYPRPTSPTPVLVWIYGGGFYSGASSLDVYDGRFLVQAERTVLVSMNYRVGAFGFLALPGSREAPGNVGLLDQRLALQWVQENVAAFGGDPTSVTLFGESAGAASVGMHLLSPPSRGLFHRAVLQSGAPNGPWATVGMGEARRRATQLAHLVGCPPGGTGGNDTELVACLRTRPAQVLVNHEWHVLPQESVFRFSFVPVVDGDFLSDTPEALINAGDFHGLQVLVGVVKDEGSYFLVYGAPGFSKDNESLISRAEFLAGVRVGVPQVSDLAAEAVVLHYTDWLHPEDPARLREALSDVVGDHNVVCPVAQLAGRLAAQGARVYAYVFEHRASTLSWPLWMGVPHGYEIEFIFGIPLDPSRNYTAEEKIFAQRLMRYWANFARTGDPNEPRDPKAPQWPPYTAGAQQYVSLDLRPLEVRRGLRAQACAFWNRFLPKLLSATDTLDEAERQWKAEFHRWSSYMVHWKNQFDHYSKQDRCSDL

SMILES: CC(C)CCCC(C)NCCC(C)C (stereo not given)
- Potency [1]: inactive
- Potency [2]: inactive
- Potency [3]: inactive

SMILES: CCCCCCCC(=O)N(C)C
- Potency [1]: inactive
- Potency [2]: inactive
- Potency [3]: inactive

SMILES: O=C1c2ccccc2S(=O)(=O)N1CCCCN1CCN(c2ncccn2)CC1
- Potency [1]: inactive
- Potency [2]: inactive
- Potency [3]: inactive

SMILES: O=C(O)C1(C(=O)Nc2ccc(Cl)cc2Cl)CC1
- Potency [1]: inactive
- Potency [2]: inactive
- Potency [3]: inactive

SMILES: CN1CCC(=C2c3ccccc3CC(=O)c3sccc32)CC1
- Potency [1]: inactive
- Potency [2]: inactive
- Potency [3]: inactive

SMILES: O=C(OCc1ccccc1)C(=O)OCc1ccccc1
- Potency [1]: inactive
- Potency [2]: inactive
- Potency [3]: inactive

SMILES: O=c1[nH]cnc2ccccc12
- Potency [1]: inactive
- Potency [2]: inactive
- Potency [3]: inactive

SMILES: BrCCCCCBr
- Potency [1]: inactive
- Potency [2]: inactive
- Potency [3]: inactive

SMILES: C=CCON/C(CCC)=C1\C(=O)CC(C)(C)C(C(=O)OC)=C1O
- Potency [1]: inactive
- Potency [2]: inactive
- Potency [3]: inactive

SMILES: Cc1cc(=O)oc2cc(O[C@@H]3SC[C@@H](O)[C@H](O)[C@H]3O)ccc12
- Potency [1]: inactive
- Potency [2]: inactive
- Potency [3]: inactive

SMILES: CN1C(C)(C)CCCC1(C)C
- Potency [1]: inactive
- Potency [2]: inactive
- Potency [3]: inactive

SMILES: CCCCCCCCCC#N
- Potency [1]: inactive
- Potency [2]: inactive
- Potency [3]: inactive

SMILES: CC(=O)OCC(C)OC(C)=O (stereo not given)
- Potency [1]: inactive
- Potency [2]: inactive
- Potency [3]: inactive

SMILES: CCCCCCCCCCCCCCN(CCO)CCO
- Potency [1]: inactive
- Potency [3]: inactive

SMILES: Cc1nccn1-c1ccc(Sc2cccc(C3(C(N)=O)CCOCC3)c2)cc1
- outcome [1]: inactive
- outcome [3]: inactive

SMILES: N#C/C(=C1\SCC(c2ccccc2Cl)S1)n1ccnc1 (stereo not given)
- Potency [1]: inactive
- Potency [3]: inactive

SMILES: CC(C)=CCC1=C(O)c2ccccc2C(=O)C1=O
- Potency [1]: inactive
- Potency [3]: inactive

SMILES: C1=COCCC1
- Potency [1]: inactive
- Potency [3]: inactive

SMILES: CCCC[P+](C)(CCCC)CCCC
- Potency [1]: inactive
- Potency [3]: inactive

SMILES: CN1CCN(c2cc3c(nn2)Oc2ccccc2N3C)CC1
- activity change, negative = inhibition [1]: -13.5% [at 23.6 µM]
- activity change, negative = inhibition [3]: 1.76% [at 23.6 µM]

SMILES: C=CC(=O)OCC[N+](C)(C)C
- Potency [1]: inactive
- Potency [3]: inactive

SMILES: c1ccc2c(CC3=NCCN3)cccc2c1
- Potency [1]: inactive
- Potency [3]: inactive

SMILES: c1ccc2c(c1)CCCC2C1=NCCN1 (stereo not given)
- Potency [1]: inactive
- Potency [3]: inactive

SMILES: Oc1ccc(C(O)CNCCCCCCNCC(O)c2ccc(O)c(O)c2)cc1O (stereo not given)
- Potency [1]: inactive
- Potency [3]: inactive

SMILES: NC1(c2ccc(-c3nc4ccn5c(=O)[nH]nc5c4cc3-c3ccccc3)cc2)CCC1
- Potency [1]: inactive
- Potency [3]: inactive

SMILES: Nc1ccc(S(=O)(=O)Nc2ccccc2)cc1
- Potency [1]: inactive
- Potency [3]: inactive

SMILES: CCCCCCCCCCCCCCCCCC[N+](C)(C)C
- Potency [1]: 63.5 µM (active)
- Potency [3]: inactive

SMILES: COc1cc2ncnc(Nc3ccc(F)c(Cl)c3)c2cc1OCCCN1CCOCC1
- Potency [1]: inactive
- Potency [3]: inactive

SMILES: Cc1nc(Nc2ncc(C(=O)Nc3c(C)cccc3Cl)s2)cc(N2CCN(CCO)CC2)n1
- Potency [1]: inactive
- Potency [3]: inactive

SMILES: CCCCCCC[N+](CC)(CC)CCCCc1ccc(Cl)cc1
- Potency [1]: inactive
- Potency [3]: inactive

SMILES: NC1[C@H]2CN(c3nc4c(cc3F)c(=O)c(C(=O)O)cn4-c3ccc(F)cc3F)C[C@@H]12 (stereo not given in full)
- outcome [1]: inactive
- outcome [3]: inactive
